Molecules are shown by their SMILES. Screen size: about 68,000 compounds; about 2,700 (4%) showed an effect of 50% or more. What follows is part of a selection rich in strong results, with near analogues and random picks from the rest.

The values that follow come from ChEMBL document CHEMBL4513216, “Probing the Open Global Health Chemical Diversity Library for Multistage-Active Starting Points for Next-Generation Antimalarials” (ACS Infect Dis, 2020).

The test relates to Plasmodium berghei. The test is described as follows: Screen against P. berghei liver stage (PbLuc), transformed with Luciferase, at 2uM. The class given is functional, HepG2. Conditions: tested at 2 uM.
Take `O=C(c1ccc2c(c1)[nH]c(=O)n2C1CCC(O)CC1)N1CCOCC1` (centres undefined): the INHIBITION is listed as 42.8%.

With `CS(=O)(=O)c1ccc(C(=O)N2CCCC(n3cncn3)C2)o1` (centres undefined), the INHIBITION is on record as -15.41%.

In the case of `CCN(CC)CCSc1ncnc2[nH]ncc12`, the INHIBITION is on record as -57.02%.

Turning to `O=c1oc(-c2cccs2)nn1CC(O)c1ccccc1F` (centres undefined), the INHIBITION was 34.89%.

On to `Cc1nc2c(C)cccc2cc1C(=O)N1CCC2(CCNCC2)CC1`, for which the INHIBITION is listed as -10.67%.

For `COC[C@]1(O)CCN(Cc2cnc(N3CCOCC3)nc2)CC1(C)C`, the INHIBITION is on record as 52.31%.

Turning to `CN(Cc1ccc(C#N)cc1)CC1CCS(=O)(=O)C1` (centres undefined), the INHIBITION is given as 54.78%.

With `CN(CCO)C1CCN(c2ncc3c(n2)CCN3c2ccccc2)CC1`, the INHIBITION was found to be 15.84%.

Consider `c1ccc(Cn2cc3c(n2)C(CNCc2ccco2)OCC3)nc1` (centres undefined), for which the INHIBITION is recorded as 15.96%.

In the case of `Cc1nc(COc2ccc(N(C)S(C)(=O)=O)cc2)sc1C`, the INHIBITION is on record as -26.08%.

`COc1cccc(F)c1C(C)NC(=O)NCc1ccnc(C)n1` (centres undefined): the INHIBITION is reported as -38.35%.

With `COc1cc(C#N)ccc1OC12CCCN(CC1)C2` (centres undefined), the INHIBITION was 63.83%.

Regarding `CC1=NOC(C(=O)N2CCC(O)(c3ccc4nc(C)ccc4c3)CC2)C1` (centres undefined), the INHIBITION stood at -70.57%.

In the case of `CCn1c2c(ccc1=O)CC(N)CC2` (centres undefined), the INHIBITION is listed as 13.38%.

In the case of `CC(C)n1c(C2CCCN(CC(=O)NC(N)=O)C2)nc2ccccc21` (centres undefined), the INHIBITION is 0.31%.

For `Cn1cc(C(=O)O)c(-c2ccc(F)cc2F)n1`, the INHIBITION is reported as 31.51%.

As to `CC(C)c1ncc2c(n1)CN(Cc1nc(Cc3ccccc3)no1)CC2`, the INHIBITION is 6.12%.

In the case of `N#CCCCOc1cccc(CN2CCCC2c2ccc[nH]2)c1` (centres undefined), the INHIBITION is reported as -61.99%.

In the case of `Cn1nnc2c(N3CC(C(=O)NCc4cccs4)C3)ncnc21`, the INHIBITION is 41.71%.

For `N#CC1(C(=O)N2CCN(Cc3cscn3)CC2)CCCCC1`, the INHIBITION is listed as 52.17%.

As for `CC(C)(C)n1ncc(NCC(O)c2ccccc2C(F)(F)F)c(Cl)c1=O` (centres undefined), the INHIBITION amounted to 6.26%.

As to `CC(C)C(=O)N1CCCC1C(=O)Nc1ccc(F)c(F)c1` (centres undefined), the INHIBITION is listed as 55.29%.

As to `CCCNc1ncc(CN2CCC3(CC2)CNC(=O)C3)cn1`, the INHIBITION came out at 29.94%.

As to `Cc1nc(CN2CC(Cc3ccccc3)CC2=O)no1` (centres undefined), the INHIBITION is -12.68%.

In the case of `CCCOc1ncccc1CNc1nnc(C)c(C)c1C#N`, the INHIBITION is 42.12%.

`Cc1cc2ccccc2n1CCC(=O)NCCS(C)(=O)=O`: the INHIBITION is reported as -67.22%.

`Cn1cc(C(=O)CC2CCCN2C(=O)c2ccc(Cl)cn2)cn1` (centres undefined): the INHIBITION was 24.55%.

`O=C(c1ccncc1)N1CCC2(CC1)C(=O)Nc1ccccc12`: the INHIBITION amounted to 49.25%.

As for `Cc1ccc(CNC(=O)Cn2c(=O)c3cccnc3n2C)cc1F`, the INHIBITION was 16.93%.
